Drawing on PubChem BioAssay, this text covers growth inhibition, inhibition and outcome for 20 compounds.

Broadly, the inhibition is the drop in the measured response relative to a control, in per cent.

SMILES strings stand for the structures. Values without a mark were called inactive. For some of these results: Entries with a potency or affinity are not part of this list. Calls of active or inactive are those of the source. Unless noted, how the calls were made is not given here.

Assay [1] in a line: antimalarial activity against Dd2 strain (AID 2302;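 active means growth inhibition above 50% at the single 2 µM test dose, taken to imply half-maximal potency below 2 µM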;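 further: 0% = DMSO untreated growth and 100% = chloroquine plus artemisinin killed control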). To be noted: P. falciparum Dd2 in RBCs, LDH growth readout, 72 h; at 2 µM; active compounds read high.
A short description of assay [2]: HepG2 cytotoxicity, primary screen, cytotoxicity control for P. falciparum antimalarial project, cell-based, ATP luminescence (AID 2303;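 active means inhibition above 50%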;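 further: 0% = DMSO wells and 100% = digitonin-killed cells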). Conditions: HepG2 viability, 24-48 h, at 10 µM, active compounds read high.
In assay [3] the target is L-lactate dehydrogenase (Plasmodium falciparum (isolate CDC / Honduras)) (UniProt Q27743). Put plainly: PfLDH activity inhibition – cell lysate, 3D7 strain, counter-screen for P. falciparum growth inhibition project (AID 2304).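 Further: 0% = vehicle and 100% = reference inhibitor.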 To be noted: P. falciparum 3D7 crude extract, LDH APAD/NBT absorbance; at 2 µM; active compounds read high.
Chain of L-lactate dehydrogenase (Plasmodium falciparum (isolate CDC / Honduras)) (Q27743 whole entry, looked up): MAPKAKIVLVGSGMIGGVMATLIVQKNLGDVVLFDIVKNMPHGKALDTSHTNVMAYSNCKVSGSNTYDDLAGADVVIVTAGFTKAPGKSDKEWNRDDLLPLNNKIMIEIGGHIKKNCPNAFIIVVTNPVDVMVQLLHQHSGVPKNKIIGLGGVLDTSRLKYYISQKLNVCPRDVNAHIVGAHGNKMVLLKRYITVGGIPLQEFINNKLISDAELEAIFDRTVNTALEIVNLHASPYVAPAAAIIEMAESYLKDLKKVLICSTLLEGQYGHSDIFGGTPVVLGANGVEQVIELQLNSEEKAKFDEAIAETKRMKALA
Assay [4] is described as follows: inhibition of 3D7 malaria parasite growth – strain 3D7 (AID 2306).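 Further: 0% = DMSO wells and 100% = chloroquine plus artemisinin control wells.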 To be noted: P. falciparum 3D7 erythrocytic growth, LDH absorbance, 72 h; at 2 µM; active compounds read high.
In assay [5] the target is Calcium-dependent protein kinase 1 (Plasmodium falciparum (isolate 3D7)) (UniProt P62344). Put plainly: PfCDPK1 kinase inhibitors, biochemical, TCAMS library (AID 1159585; cut-off not given, nearly all actives have IC50 up to about 0.98 µM;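 further: inhibitors leave more ATP so luminescence rises with inhibition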). Conditions: recombinant PfCDPK1, Kinase-Glo ATP depletion luminescence. Background: Kinase-Glo reads ATP consumption through a luciferase reaction.
Chain of Calcium-dependent protein kinase 1 (Plasmodium falciparum (isolate 3D7)) (P62344 whole entry, looked up): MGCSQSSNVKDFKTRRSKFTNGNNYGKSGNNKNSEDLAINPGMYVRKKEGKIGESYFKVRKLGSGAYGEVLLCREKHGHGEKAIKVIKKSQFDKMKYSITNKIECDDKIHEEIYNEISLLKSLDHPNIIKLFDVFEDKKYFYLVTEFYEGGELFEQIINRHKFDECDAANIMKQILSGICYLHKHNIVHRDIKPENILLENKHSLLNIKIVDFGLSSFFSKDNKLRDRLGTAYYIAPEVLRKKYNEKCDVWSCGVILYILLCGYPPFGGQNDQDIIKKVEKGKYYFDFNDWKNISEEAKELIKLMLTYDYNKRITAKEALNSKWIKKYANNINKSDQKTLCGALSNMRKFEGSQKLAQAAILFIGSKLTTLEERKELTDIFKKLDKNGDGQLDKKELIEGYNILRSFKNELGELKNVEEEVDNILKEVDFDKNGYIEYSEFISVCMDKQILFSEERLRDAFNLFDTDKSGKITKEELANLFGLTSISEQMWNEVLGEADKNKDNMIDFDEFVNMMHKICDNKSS
The target of assay [6] is Plasmodium falciparum protein kinase 6 (PK6, PF3D7_1337100) (UniProt Q8IDW1). Put plainly: PfPK6 kinase inhibitors, biochemical, TCAMS library (AID 1159586). To be noted: recombinant PfPK6, Kinase-Glo ATP depletion luminescence.
Chain of Plasmodium falciparum protein kinase 6 (PK6, PF3D7_1337100) (Q8IDW1 1-305): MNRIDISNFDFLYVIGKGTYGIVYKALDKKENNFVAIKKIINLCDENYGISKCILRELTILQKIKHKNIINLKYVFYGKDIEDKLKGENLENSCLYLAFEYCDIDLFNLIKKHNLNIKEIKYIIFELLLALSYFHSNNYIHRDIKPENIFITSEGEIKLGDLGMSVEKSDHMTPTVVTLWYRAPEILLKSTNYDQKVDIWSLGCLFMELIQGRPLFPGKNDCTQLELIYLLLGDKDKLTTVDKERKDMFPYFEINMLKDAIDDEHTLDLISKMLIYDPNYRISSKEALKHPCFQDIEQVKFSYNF
Assay [7] addresses Protein kinase 7 (PK7), Plasmodium falciparum 3D7 (PF3D7_0213400) (UniProt Q7YTF7). Put plainly: inhibition of Plasmodium PK7 catalytic activity – biochemical, TCAMS antimalarial set, Kinase-Glo luminescence (AID 1159587). To be noted: recombinant PfPK7, Kinase-Glo ATP depletion luminescence.
Assay [8] addresses Calcium-dependent protein kinase 4 (Plasmodium falciparum (isolate 3D7)) (UniProt Q8IBS5). Put plainly: PfCDPK4 kinase inhibitors, biochemical, TCAMS library (AID 1159588; cut-off not given, nearly all actives have IC50 up to about 0.91 µM). Conditions: recombinant PfCDPK4, Kinase-Glo ATP depletion luminescence.

Chain of Protein kinase 7 (PK7), Plasmodium falciparum 3D7 (PF3D7_0213400) (Q7YTF7 1-343): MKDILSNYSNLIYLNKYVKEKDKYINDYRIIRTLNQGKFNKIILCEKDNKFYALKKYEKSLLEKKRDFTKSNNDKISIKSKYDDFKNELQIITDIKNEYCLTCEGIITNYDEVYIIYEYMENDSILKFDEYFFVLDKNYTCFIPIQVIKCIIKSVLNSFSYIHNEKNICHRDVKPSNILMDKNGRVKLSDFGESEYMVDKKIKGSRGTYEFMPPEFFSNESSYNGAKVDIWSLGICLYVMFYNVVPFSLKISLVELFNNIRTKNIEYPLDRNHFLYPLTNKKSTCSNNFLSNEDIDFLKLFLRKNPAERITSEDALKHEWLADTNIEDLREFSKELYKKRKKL
Chain of Calcium-dependent protein kinase 4 (Plasmodium falciparum (isolate 3D7)) (Q8IBS5 whole entry, looked up): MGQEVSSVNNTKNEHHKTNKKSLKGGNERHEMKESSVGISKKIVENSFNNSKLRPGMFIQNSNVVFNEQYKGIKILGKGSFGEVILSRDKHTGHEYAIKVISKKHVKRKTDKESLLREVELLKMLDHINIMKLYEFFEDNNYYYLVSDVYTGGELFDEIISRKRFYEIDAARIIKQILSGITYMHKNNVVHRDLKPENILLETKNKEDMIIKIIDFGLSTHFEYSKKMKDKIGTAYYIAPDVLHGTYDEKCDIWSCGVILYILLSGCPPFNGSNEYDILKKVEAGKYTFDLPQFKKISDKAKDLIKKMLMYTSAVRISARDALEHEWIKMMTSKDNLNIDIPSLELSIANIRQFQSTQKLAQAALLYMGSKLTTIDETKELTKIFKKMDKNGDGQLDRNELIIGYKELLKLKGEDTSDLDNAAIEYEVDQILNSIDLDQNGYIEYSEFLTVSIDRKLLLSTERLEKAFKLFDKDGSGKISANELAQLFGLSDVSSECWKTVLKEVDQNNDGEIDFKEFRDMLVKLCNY

On to `Cc1ccc(CNC(=O)c2cc3c(=O)n4ccccc4nc3n(CCCN3CCOCC3)c2=N)cc1`, for which the values for the growth inhibition in assay [1] and in assay [4] were 5% and 92% (active), respectively. The inhibition in assay [2] was 21%; in assay [3], -3%. The outcome in assay [5], in assay [6], in assay [7] and in assay [8] was inactive.

As to `Nc1c(Cl)cc(C(O)CNCCCCCOCCCc2ccc3ncccc3c2)cc1Cl` (stereo not given), the results for the growth inhibition in assay [1] and in assay [4] were 77% (active) and 96% (active), respectively. Further, the results for the inhibition in assay [2] and in assay [3] were 24% and -8%, respectively. Also, the outcome in assay [5], in assay [6], in assay [7] and in assay [8] was inactive.

Turning to `CN(C)c1nc2cc(-n3cnc4cc(-c5ccc(Cl)cc5)sc4c3=O)ccc2n1CCCN1CCCCC1`, the growth inhibition in assay [1] was 23%; in assay [4], 97% (active). The inhibition is 55% (active) in assay [2] and 1% in assay [3]. Besides, the result in assay [5], in assay [6], in assay [7] and in assay [8] was inactive.

`CCN(CC)c1ccc(-c2nc3ncc(Cl)cc3[nH]2)cc1`: the growth inhibition in assay [1] and in assay [4] was 85% (active) throughout. The inhibition in assay [2] was 16%; in assay [3], -5%. Also, the outcome in assay [5], in assay [6], in assay [7] and in assay [8] was inactive.

On to `COc1ccc(-c2ccc(CNCc3ccsc3)cc2)cc1S(=O)(=O)NCCN1CCCC1`, for which the growth inhibition in assay [1] was 30%; in assay [4], 94% (active). Moreover, the inhibition in assay [2] was 22%; in assay [3], 3%. Besides, the result in assay [5], in assay [6], in assay [7] and in assay [8] was inactive.

In the case of `O=c1c(Br)c(C(F)(F)F)[nH]c2ccc(Oc3ccccc3)cc12`, the figures for the growth inhibition in assay [1] and in assay [4] were 17% and 91% (active), respectively. In addition, the inhibition in assay [2] was 6%; in assay [3] it was 0%. Besides, the result in assay [5], in assay [6], in assay [7] and in assay [8] was inactive.

`COc1c(Br)cc(Br)cc1-c1ccc(CN2C3CCCC2CCC3)[nH]1`: the growth inhibition is 83% (active) in assay [1] and 88% (active) in assay [4]. Further, the results for the inhibition in assay [2] and in assay [3] were 42% and 3%, respectively. Besides, the outcome in assay [5], in assay [6], in assay [7] and in assay [8] was inactive.

Consider `CC(C)N1CCC(N(Cc2ccc(-c3ccc(C(F)(F)F)cc3)cc2)C(=O)CCCn2c(CCc3cccc(F)c3F)nc(=O)c3ccccc32)CC1`, for which the growth inhibition in assay [1] was 60% (active); in assay [4] it was 89% (active). The results for the inhibition in assay [2] and in assay [3] were 45% and -5%, respectively. Also, the result in assay [5], in assay [6], in assay [7] and in assay [8] was inactive.

On to `COc1ccc(-c2cncc3ccc(C(=O)NCCCn4ccnc4)nc23)cc1`, for which the growth inhibition was 99% (active) in assay [1] and 95% (active) in assay [4]. Moreover, the inhibition in assay [2] was 28%; in assay [3] it was -3%. The result in assay [5], in assay [6], in assay [7] and in assay [8] was inactive.

Regarding `O=C(Nc1cccc(-c2cccc(-c3nc4ccc(C(F)(F)F)cc4[nH]3)c2)c1)c1ccc(=O)[nH]n1`, the growth inhibition was 26% in assay [1] and 103% (active) in assay [4]. Moreover, the values for the inhibition in assay [2] and in assay [3] were 63% (active) and 0%, respectively. Further, the outcome in assay [5], in assay [6], in assay [7] and in assay [8] was inactive.

`CCOc1cc(C)ccc1C1CCN(CCCCNC(=O)c2ccc(-c3ccc(C(F)(F)F)cn3)cc2)CC1`: the growth inhibition in assay [1] was 45%; in assay [4], 99% (active). Moreover, the inhibition in assay [2] is 55% (active); in assay [3], 5%. For the same compound, the result in assay [5], in assay [6], in assay [7] and in assay [8] was inactive.

For `Cc1ccc(NC(=O)Nc2ccc(Cn3ncc(N4CCCNCC4)c(Cl)c3=O)cc2)cc1`, the growth inhibition in assay [1] was 13%; in assay [4] it was 84% (active). Further, the inhibition was 35% in assay [2] and -1% in assay [3]. Also, the outcome in assay [5], in assay [6], in assay [7] and in assay [8] was inactive.

With `O=C(Nc1cccnc1)c1cc(C(=O)Nc2cccnc2)cc([N+](=O)[O-])c1`, the growth inhibition in assay [1] and in assay [4] was 100% (active) throughout. For the same compound, the results for the inhibition in assay [2] and in assay [3] were -12% and -2%, respectively. Also, the outcome in assay [5], in assay [6], in assay [7] and in assay [8] was inactive.

Regarding `O=C(/C=C/c1ccc(Cl)cc1)NCCCCCN1CCC(C(=O)Nc2ccc(Cl)cc2)CC1`, the growth inhibition in assay [1] was -1%; in assay [4], 99% (active). The inhibition in assay [2] was 27%; in assay [3], 8%. For the same compound, the outcome in assay [5], in assay [6], in assay [7] and in assay [8] was inactive.

For the compound `CC1(C)N=C(NC(=O)c2cc([N+](=O)[O-])cc([N+](=O)[O-])c2)N=C(N)N1OCc1cccc2ccccc12`, the figures for the growth inhibition in assay [1] and in assay [4] were 20% and 94% (active), respectively. Further, the inhibition was 66% (active) in assay [2] and -6% in assay [3]. Also, the outcome in assay [5], in assay [6], in assay [7] and in assay [8] was inactive.

As for `CCCCCCCN1CC[C@@H](CCCc2ccnc3ccc(OCC4CCCNC4)cc23)[C@@H](CC)C1` (stereo not given in full), the growth inhibition in assay [1] was 100% (active); in assay [4] it was 98% (active). Further, the inhibition in assay [2] is 99% (active); in assay [3], -1%. The outcome in assay [5], in assay [6], in assay [7] and in assay [8] was inactive.

`CN1CCc2cc(NC(=O)c3cc4ccccc4s3)cc(-c3ccccc3)c2CC1`: the results for the growth inhibition in assay [1] and in assay [4] were 11% and 91% (active), respectively. The values for the inhibition in assay [2] and in assay [3] were 20% and -2%, respectively. In addition, the result in assay [5], in assay [6], in assay [7] and in assay [8] was inactive.

Consider `O=C1c2ccccc2C(=O)N1CCOc1c(Br)cc(Br)cc1CNCCCNc1cc(=O)c2ccccc2[nH]1`, for which the growth inhibition is 12% in assay [1] and 92% (active) in assay [4]. The figures for the inhibition in assay [2] and in assay [3] were 10% and -6%, respectively. Also, the result in assay [5], in assay [6], in assay [7] and in assay [8] was inactive.

As to `O=C(NC1CCCc2ccccc21)[C@@H]1CCCN1C(=O)c1ccc(O)c(-c2cccc([N+](=O)[O-])c2)c1` (stereo not given in full), the growth inhibition in assay [1] and in assay [4] was 99% (active) each time. The inhibition in assay [2] is -5%; in assay [3] it was 5%. The outcome in assay [5], in assay [6], in assay [7] and in assay [8] was inactive.

For `CCCCc1cc(O)c2c(c1)OC(C)(C)C=C2C1=CCN(Cc2ccccc2)CC1`, the growth inhibition was 3% in assay [1] and 98% (active) in assay [4]. The figures for the inhibition in assay [2] and in assay [3] were 9% and -5%, respectively. Besides, the result in assay [5], in assay [6], in assay [7] and in assay [8] was inactive.
